About 50 (0.02%) of roughly 290,000 compounds were called active. Only a selection was taken, and actives are over-represented in it overall. Potency and affinity values are given separately. Unmarked numbers belong to inactive results.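 Rule for the calls: active = displacement of at least 50% at 20 µM, with a fluorescence ratio check between 0.3 and a set limit; inactive = the rest.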

The target in this experiment is E3 ubiquitin-protein ligase SIAH1 (Homo sapiens) (UniProt Q8IUQ4). The experiment in a line: blockers of Siah-1 interaction with plectin peptide – biochemical, fluorescence polarization, rhodamine-plectin, uHTS, primary screen (AID 1817).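 Note: plate controls were Siah plus tracer with DMSO for no effect and tracer alone without Siah for full effect.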 The following applies: Siah-1 / rhodamine-plectin peptide fluorescence polarization; at 20 µM; stronger effect = higher value. Background: Fluorescence polarisation rises when a labelled molecule tumbles more slowly, as on binding a larger partner.
Sequence of E3 ubiquitin-protein ligase SIAH1 (Homo sapiens) (Q8IUQ4 whole entry, looked up): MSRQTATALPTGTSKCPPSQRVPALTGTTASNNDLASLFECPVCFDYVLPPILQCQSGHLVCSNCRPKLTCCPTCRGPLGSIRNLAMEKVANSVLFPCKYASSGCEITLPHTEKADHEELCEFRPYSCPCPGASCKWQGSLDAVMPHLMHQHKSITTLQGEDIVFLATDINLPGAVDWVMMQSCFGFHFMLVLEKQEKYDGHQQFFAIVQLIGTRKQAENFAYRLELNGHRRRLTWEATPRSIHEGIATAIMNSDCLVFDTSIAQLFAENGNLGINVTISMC
In the case of `Cc1cc(C=O)c(C)n1C1CCCCC1`, the displacement is 2.7%.
With `CC(C)c1ccc(N2C(=O)NC(=O)/C(=C/C=C/c3ccco3)C2=O)cc1`, the displacement is 51.8% (active).
Take `C=C1C(=O)O[C@H]2C[C@@H](C)[C@@H]3C=CC(=O)[C@@]3(C)C[C@H]12`: the displacement was 12.6%.
For the compound `CCCCn1c(NC(=O)c2ccco2)c(C(=O)OCC)c2nc3ccccc3nc21`, the displacement was 4.9%.
On to `C=C1C(=O)O[C@@H]2C[C@@H](C)[C@@H]3C=CC(=O)[C@@]3(C)[C@@H](O)[C@H]12`, for which the displacement was 4.7%.
Take `C=C1C(=O)O[C@@H]2C[C@@H](C)[C@H]3C=CC(=O)[C@]3(O)C[C@@H]12`: the displacement is 51.6% (active).
As for `O=[N+]([O-])c1ccc(N2CCNCC2)cc1NCc1ccco1`, the displacement is -3.7%.
With `COc1ccc(NC(=O)N2CCC3(CC2)OCCO3)cc1` the figure was -2.3%; with `CCCCn1c(NS(=O)(=O)c2ccc(C)cc2)c(C(=O)OCC)c2nc3ccccc3nc21`, 34.7%; with `CCCCCn1c(NC(=O)c2ccco2)c(C(=O)OCC)c2nc3ccccc3nc21`, 64.6% (active).
On to `CCOC(=O)c1c(N)n(CCCOC(=O)c2ccco2)c2nc3ccccc3nc12`, for which the displacement is 2.6%.
Consider `COCCCn1c(N)c(C(=O)OCCOC)c2nc3ccccc3nc21`, for which the displacement was 2.9%.
For `O=C1NC(=S)N(Cc2ccco2)C(=O)/C1=C\c1cccs1`, the displacement is 21.3%.
The value for `CCOC(=O)c1c(NS(=O)(=O)c2ccccc2)n(CCCOC)c2nc3ccccc3nc12` was 67% (active); that for `Cc1ccccc1-n1c(O)c(/C=N/N2CCOCC2)c(=O)[nH]c1=S` was 2.7%.
The value for `O=C(O)C1C2CCC(O2)C1C(=O)Nc1ccc(F)c(F)c1` (stereo not given) was 10.6%.
As for `CC(C)c1ccc(N2C(=O)NC(=O)/C(=C\C=C\c3ccco3)C2=O)cc1`, the displacement was 14.6%.
The value for `Cc1ccc(N2C(=O)NC(=O)/C(=C\C=C\c3ccco3)C2=O)cc1` was 12.1%; that for `Cc1cccc(C)c1NC1=NCCCCS1` was -1.2%; that for `CCCC12CN3CCN(C1)CC(CCC)(C3)C2=O` was 8.2%.

(Values after PubChem BioAssay AID1817 (Sanford-Burnham Center for Chemical Genomics, 2009).)
